High-throughput results deposited in PubChem by Sanford-Burnham Center for Chemical Genomics.
GC-B act = human GC-B receptor activators, primary screen, HEK293 GC-B cells, cGMP TR-FRET, EC30 CNP. Atrial natriuretic peptide receptor 2 (Homo sapiens), P20594. 0% at EC30 CNP, 100% saturating CNP. activation, % at 10 µM. actives 0.11% (n = 370,000);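 active means activation at 10 µM reaching about 35% in either raw or pattern-adjusted values, limit read from the data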
Neddylation inh = inhibitors of cullin neddylation, primary screen, biochemical, TR-FRET, uHTS, NAE and Ubc12. inhibition, % at 25 µM. NEDD8-conjugating enzyme Ubc12 (Homo sapiens) + NEDD8-activating enzyme E1 regulatory …. AID 651699, 2012. actives 0.58% (n = 360,000); in the data active means inhibition above about 36%
NadD inh = inhibitors of S. aureus NadD, primary screen, biochemical, colorimetric, uHTS; Nicotinate-nucleotide adenylyltransferase NadD (Staphylococcus aureus N315); purified NadD enzyme, colorimetric absorbance read-out; inhibition, % at 20 µM; actives 0.78% (n = 360,000); in the data active means inhibition above about 26%
NPR1 activator = GC-A stimulated cGMP production enhancers – HEK293 GC-A cells, cGMP TR-FRET, EC30 ANP, primary screen; 0% at EC30 ANP, 100% saturating ANP; activation, % at 10 µM; actives 0.14% (n = 370,000); in the data active means activation above about 40%
NadD inh conf = inhibitors of S. aureus NadD, confirmation, biochemical, colorimetric, single concentration | shares compounds with NadD inh | purified S. aureus NadD, colorimetric enzyme assay | inhibition, % at 20 µM | actives 13% (n = 2,000) | AID 624309, 2012; in the data active means inhibition mostly above about 42%, no sharp cut-off; inactive means mostly below about 42%
Numbers stand for hits. Only some compounds are listed: those with a hit (about 1.5% of all), similar ones and a draw of the others.

For CC(=O)Nc1sc2c(c1-c1nc3ccccc3s1)CCCNC2 the results were GC-B act 34 and NPR1 activator inactive.
Screening CC[C@]12c3[nH]c4cc(-c5ccco5)ccc4c3CCN1C(=O)[C@@H](CC(=O)NC/C=C(\C)CCC=C(C)C)C[C@@H]2C(=O)N1CCN(C(=O)C2CC2)CC1 returned GC-B act inactive, NadD inh inactive and NPR1 activator inactive.
Screening Cc1ccn2cc(-c3cnoc3C)nc2c1 returned GC-B act inactive, Neddylation inh inactive, NadD inh inactive and NPR1 activator inactive.
`O=C(Nc1nccs1)c1cccc(N2C(=O)c3cccc4c([N+](=O)[O-])ccc(c34)C2=O)c1` gave GC-B act inactive, Neddylation inh inactive, NadD inh 37.5, NPR1 activator inactive and NadD inh conf inactive.
For CSc1nnc(-c2ccncc2)n1/N=C/c1cn(-c2ccccc2)nc1-c1ccc(Cl)cc1 the results were GC-B act inactive, Neddylation inh inactive, NadD inh inactive and NPR1 activator inactive.
`CCOc1ccc(CCN2C(=S)N([C@@H](Cc3ccc(O)cc3)CN3CCC[C@@H]3CN3C(=S)NC[C@@H]3CC(C)C)C[C@@H]2Cc2ccc(O)cc2)cc1` gave GC-B act inactive, Neddylation inh inactive, NadD inh 48, NPR1 activator inactive and NadD inh conf inactive.
`N#CCC[C@H]1CC[C@]2(CCCN(C(=O)c3ccccc3)C2)O1` gave GC-B act inactive and NPR1 activator inactive.
`C=CCN1[C@H](C#N)[C@@H](c2ccc(C#Cc3cccc(OC)c3)cc2)[C@H]1CO` gave GC-B act inactive and NPR1 activator inactive.
C=CCOc1ccc(/C=C2/C(=O)ON=C2C)cc1OC was read as GC-B act inactive, Neddylation inh inactive, NadD inh inactive and NPR1 activator 41.
For COc1cc2oc(=O)cc(CN3CCN(c4ccc(Cl)c(Cl)c4)CC3)c2cc1Cl the results were GC-B act inactive, Neddylation inh inactive, NadD inh 39, NPR1 activator inactive and NadD inh conf inactive.
CC(C)C[C@@H](CN1CCC[C@H]1CN1C(=O)C(=O)NC[C@@H]1Cc1ccc(O)cc1)N1C[C@H](Cc2ccccc2)N(CC2CCCCC2)C(=O)C1=O was read as GC-B act inactive, Neddylation inh inactive, NadD inh inactive and NPR1 activator inactive.
`CC(C)C[C@@H](CN1CCC[C@@H]1CN1C(=S)NC[C@@H]1Cc1ccc(O)cc1)N1C[C@H](Cc2ccc(O)cc2)N(CC2CCCCCC2)C1=S` gave GC-B act inactive, Neddylation inh inactive, NadD inh 44, NPR1 activator inactive and NadD inh conf inactive.
CC(=O)OCCC(CC(C)C)NC(=O)[C@H](CC(C)C)NC(=O)OCc1ccccc1 (some centres not stated) was read as GC-B act inactive and NPR1 activator inactive.
O=C(O)c1cccc(NC(=S)N/N=C/c2ccccc2OCc2ccc(Br)cc2)c1 was read as GC-B act inactive, Neddylation inh inactive, NadD inh 45.3, NPR1 activator inactive and NadD inh conf 64.1.
`Cc1ccc(C(=O)CSc2nnc(-c3ccco3)n2Cc2ccccc2)cc1` gave GC-B act inactive, Neddylation inh inactive, NadD inh inactive and NPR1 activator inactive.
For Cc1cccc(C)c1-n1nnnc1C(c1ccnc2ccccc12)N(C)Cc1ccc(Cl)c(Cl)c1 (configuration not stated) the results were GC-B act inactive, Neddylation inh inactive, NadD inh 29.3, NPR1 activator inactive and NadD inh conf inactive.
Screening Cc1cc(C)nc(NC(=O)/C=C/c2ccccc2Cl)n1 returned GC-B act inactive, Neddylation inh inactive, NadD inh inactive and NPR1 activator inactive.
Screening Cc1ccccc1C(=O)N(C)[C@H]1C[C@H]2c3[nH]c4c(-c5ccccc5)cccc4c3CCN2C(=O)[C@H]1[C@H](C)O returned GC-B act inactive and NPR1 activator inactive.
Screening CCOc1cccc(C(=O)Nc2ccc(N3CCCC3)cc2)c1 returned GC-B act inactive, Neddylation inh inactive, NadD inh inactive and NPR1 activator inactive.
CCC(Sc1nc2ccsc2c(=O)n1Cc1ccc(C(=O)O)cc1)C(=O)Nc1ccc(C)c(Cl)c1 (configuration not stated) was read as GC-B act inactive, Neddylation inh inactive, NadD inh 48, NPR1 activator inactive and NadD inh conf 47.
CCOC(=O)c1c(NC(=O)CSc2nnc(-c3c[nH]c4ccccc34)n2CCOC)sc2c1CCCC2 was read as GC-B act inactive, Neddylation inh inactive, NadD inh 34, NPR1 activator inactive and NadD inh conf inactive.
For O=C(C[C@H]1C[C@H](C(=O)N2CCCCC2)[C@@]2(CCc3ccccc3)c3[nH]c4ccc(Cl)cc4c3CCN2C1=O)NCCCn1ccnc1 the results were GC-B act inactive, Neddylation inh inactive, NadD inh 31, NPR1 activator inactive and NadD inh conf inactive.
Screening CN(CCCOC(=O)c1cc2ccccc2o1)C1CN(Cc2cn(Cc3ccccc3C(F)(F)F)nn2)S(=O)(=O)C1 (configuration not stated) returned GC-B act inactive and NPR1 activator inactive.
Screening O=S(=O)(Nc1c(S(=O)(=O)c2ccccc2)c2nc3ccccc3nc2n1C1CCCCC1)c1ccccc1 returned GC-B act inactive, Neddylation inh inactive, NadD inh 32, NPR1 activator inactive and NadD inh conf 48.
Screening COC(=O)[C@]12C[C@H](CC(=O)N3CCN(C(=O)c4ccco4)CC3)C(=O)N(CCC3=CCCCC3)C1=C[C@H](COCc1ccccc1)O[C@@H]2C returned GC-B act inactive and NPR1 activator inactive.
For C[C@@H]1CN(c2ccc(N3CCNC[C@@H]3C)cc2C#N)CCN1Cc1ccccc1 the results were GC-B act inactive and NPR1 activator inactive.
For S=c1[nH]nc(-c2ccncc2)n1/N=C/c1cn(-c2ccccc2)nc1-c1ccc(Cl)cc1 the results were GC-B act inactive, Neddylation inh inactive, NadD inh 45, NPR1 activator inactive and NadD inh conf inactive.
For CCc1ccc(/C=C(\Cl)c2nc3cc(Cl)ccc3c(=O)[nH]2)cc1 the results were GC-B act inactive, Neddylation inh inactive, NadD inh inactive and NPR1 activator inactive.
`O=C1Nc2cc(C(=O)NCCN3CCCCCC3)ccc2S/C1=C/c1ccccc1F` gave GC-B act inactive, Neddylation inh inactive, NadD inh 46, NPR1 activator inactive and NadD inh conf inactive.
Screening C[C@@H]1COc2cc(N3CCOCC3)ccc2S(=O)(=O)N1 returned GC-B act inactive and NPR1 activator inactive.
Cc1ccc(Cc2c(-c3ccc(F)cc3)nc3cc(C)ccn23)cc1 was read as GC-B act inactive, Neddylation inh inactive, NadD inh inactive and NPR1 activator inactive.
Screening Cc1cccc(C(=O)N=c2c(C#N)cc3c(=O)n4cccc(C)c4nc3n2Cc2ccco2)c1 returned GC-B act inactive, NadD inh 42.0, NPR1 activator inactive and NadD inh conf inactive.
COc1ccc(/C=C2\Sc3ccc(C(=O)NCCN4CCCCCC4)cc3N(C)C2=O)cc1 was read as GC-B act inactive, Neddylation inh inactive, NadD inh 47, NPR1 activator inactive and NadD inh conf inactive.
For Cc1ccc(OCC(=O)Nc2nnc(S(=O)(=O)N3CCCCC3)s2)cc1 the results were GC-B act inactive, Neddylation inh inactive, NadD inh 49, NPR1 activator inactive and NadD inh conf inactive.
